The list is not random: actives were taken first. Their share in the collection is about 3.1%.
BoNT A protease: blocks Botulinum neurotoxin A light chain protease; multiplex microsphere protease substrate cleavage, flow cytometry; inhibition, % at 10 µM; actives 0.17% (n = 360,000); also: plate controls were buffer without enzyme for full effect and enzyme alone for no effect
BoNT-F LC inh: inhibitors of Botulinum neurotoxin F light chain protease | Multiplex microsphere protease cleavage assay, flow cytometry | inhibition, % at 10 µM | actives 0.22% (n = 360,000) | AID 588497; in the data active = inhibition above about 35%, passing the limit was not always enough; inconclusive = no clear call, values can overlap the other calls; also: plate controls were buffer without enzyme for full effect and enzyme alone for no effect
SSB-PriA inh: inhibitors of Klebsiella pneumoniae PriA binding to SSB C-terminal tail; AlphaScreen SSBct-PriA binding, biotinylated peptide; inhibition, % at 33 µM; actives 0.6% (n = 430,000); AID 1272365; in the data active = inhibition mostly above about 37%, no sharp cut-off; inactive = mostly below about 20%;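 also: plate controls were negative control peptide for no effect and reference peptide for full effect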
Anthrax LF inh2: blocks Bacillus anthracis lethal factor protease; P15917; multiplex microsphere protease cleavage assay, LF; inhibition, % at 10 µM; actives 0.12% (n = 360,000); AID 588501; also: plate controls were buffer without enzyme for full effect and enzyme alone for no effect
Target sequence (P15917 whole entry, looked up): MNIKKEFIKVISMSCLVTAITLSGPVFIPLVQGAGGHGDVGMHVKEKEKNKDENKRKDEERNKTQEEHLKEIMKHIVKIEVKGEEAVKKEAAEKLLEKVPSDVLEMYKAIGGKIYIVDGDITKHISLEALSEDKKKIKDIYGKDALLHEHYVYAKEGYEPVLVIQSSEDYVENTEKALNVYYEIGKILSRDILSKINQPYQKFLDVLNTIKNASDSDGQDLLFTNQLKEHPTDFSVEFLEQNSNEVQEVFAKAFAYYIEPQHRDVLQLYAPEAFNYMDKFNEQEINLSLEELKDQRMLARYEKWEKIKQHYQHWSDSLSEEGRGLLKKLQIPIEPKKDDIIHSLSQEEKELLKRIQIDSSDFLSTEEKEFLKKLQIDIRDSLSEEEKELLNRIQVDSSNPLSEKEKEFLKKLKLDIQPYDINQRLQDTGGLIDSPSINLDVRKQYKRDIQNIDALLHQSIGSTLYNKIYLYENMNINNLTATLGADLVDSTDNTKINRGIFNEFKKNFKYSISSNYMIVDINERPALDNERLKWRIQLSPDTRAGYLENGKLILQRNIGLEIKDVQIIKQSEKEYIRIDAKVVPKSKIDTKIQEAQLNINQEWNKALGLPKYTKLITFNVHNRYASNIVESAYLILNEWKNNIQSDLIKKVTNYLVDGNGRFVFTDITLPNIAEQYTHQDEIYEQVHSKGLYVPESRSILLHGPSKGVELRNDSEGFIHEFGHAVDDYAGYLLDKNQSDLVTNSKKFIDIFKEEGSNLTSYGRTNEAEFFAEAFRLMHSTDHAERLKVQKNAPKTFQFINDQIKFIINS
Autofluor counter: flagged as autofluorescent in microsphere protease counterscreen; compound autofluorescence counterscreen, microsphere flow cytometry; stronger effect = higher value; fluorescence intensity (test concentration not listed); actives 3.1% (n = 360,000); in the data active = fluorescence intensity above about 16000; inconclusive = no clear call, values can overlap the other calls
* marks the source's active call; other numbers are inactive results; ! = repeats disagree. Rule as the data show it, unless noted: active = inhibition above about 30%; inconclusive = no clear call, values can overlap the other calls; inactive = below that.

`COc1ccc(C=O)c(OC)c1` gave BoNT A protease 0, BoNT-F LC inh -10, SSB-PriA inh -5, Anthrax LF inh2 -2 and Autofluor counter 3971.
Screening Cc1ccc(-n2nc3c([n+]2[O-])CCc2c-3no[n+]2[O-])cc1 returned BoNT A protease -2, BoNT-F LC inh -2, SSB-PriA inh -7, Anthrax LF inh2 1 and Autofluor counter 21683*.
For CCOC(=O)N1CCC(Nc2cc(C)nc3c(-c4ccccc4OC)c(C)nn23)CC1 the results were BoNT A protease 0, BoNT-F LC inh 10, SSB-PriA inh 104*, Anthrax LF inh2 11 and Autofluor counter 5935.
Screening O=C(NCc1cccnc1)c1noc2c1CCCC2 returned BoNT A protease 4, BoNT-F LC inh 2, SSB-PriA inh -2, Anthrax LF inh2 -9 and Autofluor counter 21847*.
`CCn1c(SCC(=O)N2CCCc3ccccc32)nc2c1c(=O)n(C)c(=O)n2C` gave BoNT A protease inconclusive, BoNT-F LC inh 0, SSB-PriA inh 3, Anthrax LF inh2 0 and Autofluor counter 22886*.
Screening O=C(OC1CCN(c2ncc(C(F)(F)F)cc2Cl)CC1)c1cccc(C(F)(F)F)c1 returned BoNT A protease 0, BoNT-F LC inh 1, SSB-PriA inh -20, Anthrax LF inh2 -10 and Autofluor counter 6345.
`O=c1c2ccccc2nnn1Cc1ccc(Br)cc1` gave BoNT A protease -1, BoNT-F LC inh -2, SSB-PriA inh -17, Anthrax LF inh2 3 and Autofluor counter 4408.
Screening O=c1cccc2n1CC1CNC[C@H]2C1 returned BoNT A protease 0, BoNT-F LC inh 3, SSB-PriA inh -5, Anthrax LF inh2 -16 and Autofluor counter 4186.
`COc1cccc2cc(-c3nc(-c4cccs4)cs3)c(=O)oc12` gave BoNT A protease 17, BoNT-F LC inh -2, SSB-PriA inh -35, Anthrax LF inh2 13 and Autofluor counter 3637.
For Cc1ccccc1C(NC(N)=O)c1ccccc1 (stereo unspecified) the results were BoNT A protease -2, BoNT-F LC inh -4, SSB-PriA inh -13, Anthrax LF inh2 -3 and Autofluor counter 16482*.
For O=C(Nc1nc(-c2ccccn2)cs1)c1ccc(Cl)cc1 the results were SSB-PriA inh 73*.
CN(C)CCNC(=O)c1ccc(Cl)s1 was read as BoNT A protease inconclusive, BoNT-F LC inh -5, SSB-PriA inh -1, Anthrax LF inh2 -1 and Autofluor counter 17028*.
`O=C(Nc1cccc(Cl)c1)Nc1nccs1` gave BoNT A protease inconclusive, BoNT-F LC inh 12, SSB-PriA inh -6, Anthrax LF inh2 -24 and Autofluor counter 16192*.
Cc1ccc(S(=O)(=O)N2CCCC(C(=O)NCc3ccco3)C2)cc1Cl (stereo unspecified) was read as BoNT A protease 11, BoNT-F LC inh 13, SSB-PriA inh 4, Anthrax LF inh2 0 and Autofluor counter 19976*.
Screening O=C1CCCc2oc3c(cc(NS(=O)(=O)c4ccc5c6c(cccc46)C(=O)N5)c4ccccc43)c21 returned BoNT A protease 1, BoNT-F LC inh -1, SSB-PriA inh -10, Anthrax LF inh2 -3 and Autofluor counter 5180.
`Cc1ccc(NC(=O)NCc2ccc3[nH]c(C)cc3c2)cc1` gave BoNT A protease 29, BoNT-F LC inh -102, SSB-PriA inh -4, Anthrax LF inh2 -69 and Autofluor counter 2383.
Screening O=S(=O)(c1ccccc1)C1CC2CCC(C1)N2S(=O)(=O)C1CC1 (stereo unspecified) returned SSB-PriA inh 91*.
O=C1CC(C(=O)N(Cc2cccnc2)c2nc3ccccc3s2)CN1c1ccccc1 (stereo unspecified) was read as SSB-PriA inh -2.
Screening O=C(CCCSc1nc2ccccc2[nH]1)Nc1nnc(-c2ccccc2)o1 returned BoNT A protease inconclusive, BoNT-F LC inh -1, SSB-PriA inh -4, Anthrax LF inh2 1 and Autofluor counter 22546*.
Screening CC(C)Oc1ccc(C(=O)Nc2ccc3c(c2)C(=O)NCCO3)cc1 returned SSB-PriA inh -5.
For O=C(NC1CCCCC1)C(c1cccnc1)N(C(=O)CCl)c1ccc(F)cc1 (stereo unspecified) the results were BoNT A protease 0, BoNT-F LC inh -2, SSB-PriA inh 12, Anthrax LF inh2 -3 and Autofluor counter 2675.
`CC(C)CCN=Cc1c(O)n(-c2ccccc2)c(=O)c2ccccc12` gave BoNT A protease inconclusive, BoNT-F LC inh 1, SSB-PriA inh 19, Anthrax LF inh2 -1 and Autofluor counter 22931*.
For Cn1c(=O)c2cc(C(=O)NCCN3CCOCC3)sc2n(C)c1=O the results were SSB-PriA inh -17.
CC(C)NS(=O)(=O)c1ccc(NC(=O)CCc2ccccc2)cc1 was read as BoNT A protease 4, BoNT-F LC inh 6, SSB-PriA inh 3, Anthrax LF inh2 -6 and Autofluor counter 21469*.
Screening CC(=NCCN1CCCCC1)c1c(O)n(Cc2ccccc2)c(=O)[nH]c1=O returned BoNT A protease -1, BoNT-F LC inh 2, SSB-PriA inh 0, Anthrax LF inh2 2 and Autofluor counter 23910*.
Screening CCc1nc(-c2cc3ccc(C)cc3[nH]c2=O)no1 returned BoNT A protease 0, BoNT-F LC inh -1, SSB-PriA inh 1, Anthrax LF inh2 2 and Autofluor counter 9970.
C=CCN1C(=O)/C(=C/c2ccc(Cl)cc2)SC1=Nc1nccs1 was read as SSB-PriA inh -2.
CCOCCCN1C(=O)CN(C2CCCCCC2)C(=O)C1c1ccc(OC)cc1 (stereo unspecified) was read as BoNT A protease 1, BoNT-F LC inh 1, SSB-PriA inh -1, Anthrax LF inh2 -2 and Autofluor counter 19637*.
For COc1cc2[nH]c(=S)n(NC(=O)c3ccccc3)c(=O)c2cc1OC the results were BoNT A protease -1, BoNT-F LC inh 0, SSB-PriA inh -1, Anthrax LF inh2 0 and Autofluor counter 16796*.
Screening CCN1CCc2nc(NC(=O)c3ccccc3)sc2C1 returned BoNT A protease 10, BoNT-F LC inh -2, SSB-PriA inh -3, Anthrax LF inh2 15 and Autofluor counter 18645*.
`Cc1cc(-c2ccccc2)nc(N2CCC(C(=O)NC(C)C)CC2)n1` gave BoNT A protease -2, BoNT-F LC inh -5, SSB-PriA inh -14, Anthrax LF inh2 -4 and Autofluor counter 16521*.
CNC(=O)c1ccc(S(=O)(=O)NCc2cccnc2)o1 was read as SSB-PriA inh -11.
For COc1ccc2nc(C=NNC(=O)[C@H](CCSC)NC(=O)OC(C)(C)C)ccc2c1 the results were SSB-PriA inh -5.
Screening CC(/C=N/NC(=O)Cc1cccs1)=C\c1ccco1 returned BoNT A protease inconclusive, BoNT-F LC inh 1, Anthrax LF inh2 0 and Autofluor counter 21994*.
Cc1nc2c(ccc3nc(NC(=O)COc4ccc(Cl)cc4)sc32)s1 was read as SSB-PriA inh -22.

Assay outcomes (PubChem BioAssay)
